Potency data for nine molecules are collected here from PubChem BioAssay (Tox21).

Test [1] is described as follows: Nuclear factor erythroid 2-related factor 2/antioxidant responsive element (Nrf2/ARE) small molecule agonists: qHTS cell viability counter screen in human keratinocytes (AID 1919968; active = well fitted curve in the direction sought with a large enough effect in the repeat runs; an effect the other way counts as inactive or inconclusive; note: nearly all actives have a fitted effect of over 55% in size). In short, it runs like this:
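KeratinoSens cells (HaCaT keratinocytes stably carrying an ARE-luciferase reporter) were seeded at 1,500 cells/well and rested 5 h at 37 C/5% CO2. They were then exposed to compounds in DMSO for 23 h. Viability was read by CellTiter-Fluor fluorescence after 1 h.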

Test [2] in a line: Nuclear factor erythroid 2-related factor 2/antioxidant responsive element (Nrf2/ARE) small molecule agonists: luciferase reporter gene qHTS assay in human keratinocytes (AID 1919969). Note: nearly all actives have a fitted effect of over 35% in size. Note: potency is the fitted concentration of half-maximal effect.
The target in test [3] is Gonadotropin-releasing hormone receptor (Homo sapiens) (UniProt P30968). The test is described as follows: Human gonadotropin-releasing hormone receptor (GnRHR) small molecule agonists, calcium flux assay in GnRHR-HEK293 cells (AID 1920063). Note: nearly all actives have a fitted effect of over 35% in size. The method in brief: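 HEK293 cells stably expressing human GnRHR were plated 18 h at 37 °C, loaded with calcium dye 1 h at 37 °C, then given compound in agonist mode; fluorescence (Ex/Em 480/540) read kinetically for 3 min at 1 s intervals.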
Chain of Gonadotropin-releasing hormone receptor (Homo sapiens) (P30968 whole entry, looked up): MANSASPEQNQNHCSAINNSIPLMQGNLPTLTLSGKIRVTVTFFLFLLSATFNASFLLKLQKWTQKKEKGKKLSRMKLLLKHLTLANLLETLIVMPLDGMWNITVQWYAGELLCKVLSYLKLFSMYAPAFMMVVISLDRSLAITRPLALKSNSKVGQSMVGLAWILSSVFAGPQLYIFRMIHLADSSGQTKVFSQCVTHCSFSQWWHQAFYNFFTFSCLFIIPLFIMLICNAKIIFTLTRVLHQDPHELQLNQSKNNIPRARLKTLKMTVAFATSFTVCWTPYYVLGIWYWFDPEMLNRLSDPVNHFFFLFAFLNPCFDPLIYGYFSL

In test [4] the target is KiSS-1 receptor (Homo sapiens) (UniProt Q969F8). The test can be described thus: Human kisspeptin (KISS1R) small molecule agonists, calcium flux assay in KISS1R-HEK293 cells (AID 1920064; active = well fitted curve in the direction sought with a large enough effect in the repeat runs; an effect the other way counts as inactive or inconclusive). The method in brief: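 HEK293 cells stably expressing human KISS1R were plated 18 h at 37 °C, loaded with calcium dye for 1 h at 37 °C, then given compound by pin tool. Fluorescence (Ex/Em 480/540) was read kinetically for 3 min.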
Chain of KiSS-1 receptor (Homo sapiens) (Q969F8 whole entry, looked up): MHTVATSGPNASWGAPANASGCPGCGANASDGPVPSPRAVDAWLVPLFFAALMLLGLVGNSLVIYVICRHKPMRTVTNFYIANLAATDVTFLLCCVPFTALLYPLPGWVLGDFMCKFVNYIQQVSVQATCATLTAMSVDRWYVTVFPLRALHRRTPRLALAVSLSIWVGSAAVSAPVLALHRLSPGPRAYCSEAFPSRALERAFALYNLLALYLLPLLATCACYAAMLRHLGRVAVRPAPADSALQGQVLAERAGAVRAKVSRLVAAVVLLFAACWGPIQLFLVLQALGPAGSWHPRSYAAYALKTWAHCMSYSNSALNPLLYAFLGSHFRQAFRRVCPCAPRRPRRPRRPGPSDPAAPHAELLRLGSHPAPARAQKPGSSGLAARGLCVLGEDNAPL
(In general: Calcium flux is commonly read through the fluorescence of an indicator in the cells.)

Test [5] can be described thus: G protein-coupled receptor (GPCR) small molecule agonists, calcium flux assay: HEK293 wild type cell line counter screen (AID 1920065). In short, it runs like this: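 Cells were plated and cultured 18 h at 37 C/5% CO2, then loaded with calcium dye for 1 h at 37 C. Compounds in DMSO were pin-transferred in agonist mode, and fluorescence (Ex/Em 480/540) was read kinetically for 3 min at 1 s intervals.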

A short description of test [6]: p53 small molecule agonists, cell-based qHTS assay with human liver microsomes: qHTS cell viability counter screen (AID 1963579). Note: nearly all actives have a fitted effect of over 45% in size. The method in brief: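 Metabolic activation used human liver microsomes and NADPH, both 0.5 mg/mL final, over 16 hours at 37 C on p53RE-bla cells (4,000/well). Cytotoxicity measured by CellTiter-Glo luminescence, 30 min at room temperature.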
On the technique in general: Quantitative high-throughput screening tests each substance at several concentrations.

Test [7] can be described thus: p53 small molecule agonists, cell-based qHTS assay with rat liver microsomes: qHTS cell viability counter screen (AID 1963580). Note: nearly all actives have a fitted effect of over 45% in size. The method in brief: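 In HCT-116 cells carrying a p53 response element-bla reporter, compounds were metabolically activated in situ by rat liver microsomes with NADPH over 16 h. Cell ATP content then served as the cytotoxicity measure.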

Test [8] in a line: p53 small molecule agonists, cell-based qHTS assay: qHTS cell viability counter screen (AID 1963581). Note: nearly all actives have a fitted effect of over 45% in size. In short, it runs like this: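 p53RE-bla HCT-116 cells were exposed to compounds for 16 h at 37 C; after the beta-lactamase FRET read in the same wells, CellTiter-Glo was added and luminescence (intracellular ATP) read after 30 min at room temperature.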
Test [9] has as its target 5-hydroxytryptamine receptor 2A (Homo sapiens) (UniProt P28223). The test is described as follows: 5-hydroxytryptamine receptor 2A (HTR2A) small molecule antagonists, cell-based qHTS assay (AID 1963586). Note: nearly all actives have a fitted effect of over 45% in size. In short, it runs like this:
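Antagonist-mode intracellular calcium assay: DOI (4 nM) added after 5 min compound pre-incubation at room temperature to dye-loaded HTR2A-CHO cells. Fluorescence followed for 3 min, sampled every second.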

The target is the same in test [10]. The test is described as follows: 5-hydroxytryptamine receptor 2A (HTR2A) small molecule agonists, cell-based qHTS assay (AID 1963587). Note: nearly all actives have a fitted effect of over 30% in size. The method in brief: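 HTR2A-CHO cells, plated 18 h at 37 C/5% CO2, dye-loaded 1 h at 37 C; compounds in DMSO added by pin tool (agonist mode). Intracellular calcium flux read as kinetic fluorescence on FDSS over 2 min at 1 s intervals.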

The target in test [11] is Muscarinic acetylcholine receptor M1 (Homo sapiens) (UniProt P11229). The test can be described thus: Cholinergic receptor muscarinic 1 (CHRM1) small molecule antagonists, cell-based qHTS assay (AID 1963588). Note: nearly all actives have a fitted effect of over 40% in size. In short, it runs like this:
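CHRM1-CHO calcium-flux assay, antagonist mode. Cells were seeded 18 h, dye-loaded 1 h at 37 C and given compound for 5 min at RT, then acetylcholine was added at 50nM. FDSS fluorescence was read 3 min; 15 concentrations, three runs.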

The target is the same in test [12]. The test can be described thus: Cholinergic receptor muscarinic 1 (CHRM1) small molecule agonists, cell-based qHTS assay (AID 1963589). Note: nearly all actives have a fitted effect of over 35% in size. In short, it runs like this:
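CHO cells stably expressing human CHRM1, seeded 18 h at 37 C/5% CO2, dye-loaded 1 h at 37 C, then given compound in agonist mode; intracellular calcium fluorescence read kinetically at 1 s intervals. Fifteen concentrations, three independent runs.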

Test [13] addresses Beta-2 adrenergic receptor (Homo sapiens) (UniProt P07550). The test is described as follows: Adrenergic beta2 receptor (ADRB2) small molecule antagonists, cell-based qHTS assay (AID 1963592). Note: series mostly up to about 92 µM; nearly all actives have a fitted effect of over 50% in size. The method in brief:
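Cells (CHO, stable ADRB2 overexpression) incubated 18-20hr at 37C; compounds added from DMSO; agonist mix (1nM isoproterenol, 100uM IBMX, 25uM Ro-20-1724) added; 0.5hr RT; d2-cAMP and anti-cAMP-cryptate added; 1hr RT; 665/615 nm read.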

For test [14], the target named is D(2) dopamine receptor (Homo sapiens) (UniProt P14416). The test is described as follows: Dopamine D2 receptor (DRD2) small molecule agonists, cell-based qHTS assay (AID 1963594). Note: nearly all actives have a fitted effect of over 35% in size. In short, it runs like this: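 HEK293 cells stably expressing DRD2 were cultured 24 h at 37 C, then given Ro20-1724 (0.1 mM final) and compounds for 10 min at room temperature. NKH477 (200nM) was then added for 30 min. cAMP was read by HTRF.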
Chain of D(2) dopamine receptor (Homo sapiens) (P14416 whole entry, looked up): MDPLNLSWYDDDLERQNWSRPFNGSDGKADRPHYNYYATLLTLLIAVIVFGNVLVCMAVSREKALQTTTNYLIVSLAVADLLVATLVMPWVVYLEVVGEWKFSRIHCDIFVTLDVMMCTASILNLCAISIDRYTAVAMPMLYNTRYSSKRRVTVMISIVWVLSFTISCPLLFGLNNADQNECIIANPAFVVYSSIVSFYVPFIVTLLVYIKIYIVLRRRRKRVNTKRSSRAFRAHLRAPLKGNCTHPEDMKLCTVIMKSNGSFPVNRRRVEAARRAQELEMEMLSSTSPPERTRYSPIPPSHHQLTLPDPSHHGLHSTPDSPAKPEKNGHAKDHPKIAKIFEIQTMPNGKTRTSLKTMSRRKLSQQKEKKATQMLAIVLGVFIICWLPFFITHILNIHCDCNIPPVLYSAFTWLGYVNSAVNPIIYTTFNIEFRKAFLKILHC

Test [15] shares this target. The test is described as follows: Dopamine D2 receptor (DRD2) small molecule antagonists, cell-based qHTS assay (AID 1963595; active = well fitted inhibition curve with a large enough effect in the signal ratio in the repeat runs, with a control signal flat; the % refers to the signal ratio). In short, it runs like this: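 In this cell-based antagonist screen, compounds act for 10 min at room temperature before a 30 min challenge with 12 nM quinpirole and 200 nM NKH477. cAMP is quantified by HTRF competition in DRD2-HEK293 cells containing 0.1 mM Ro20-1724.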

A short description of test [16]: cAMP Responsive Elements (CRE) small molecule agonists, cell-based qHTS assay (AID 1963590). The method in brief:
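CRE-bla HEK 293T cells in DMEM with 10% dialyzed FBS, NEAA, pyruvate and 25 mM HEPES were plated 18 h at 37 C/5% CO2, then exposed to compounds in DMSO for 3 h before LiveBLAzer B/G FRET substrate addition.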

Test [17] in a line: cAMP Responsive Elements (CRE) small molecule antagonists, cell-based qHTS assay (AID 1963591; active = well fitted inhibition curve with a large enough effect in the signal ratio in the repeat runs, not every such curve was filed as active; the % refers to the signal ratio). In short, it runs like this:
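CRE-bla HEK293T cells were plated 18 h at 37 °C/5% CO2, pinned with compound in DMSO, then stimulated with NKH477 at 0.25 uM final for 3 h. LiveBLAzer B/G FRET substrate was added and plates incubated 2 h at room temperature.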

Test [18] deals with Beta-2 adrenergic receptor (Homo sapiens) (UniProt P07550). The test can be described thus: Adrenergic beta2 receptor (ADRB2) small molecule agonists, cell-based qHTS assay (AID 1963593).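 Note: CHO cells stably overexpressing human ADRB2.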 In short, it runs like this: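 CHO cells stably over-expressing ADRB2 were plated overnight at 37C, then dosed with compounds plus a stimulation mix containing 100uM IBMX and 25uM Ro-20-1724 for 0.5hr at room temperature. cAMP was measured by HTRF competition, 1hr.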
Chain of Beta-2 adrenergic receptor (Homo sapiens) (P07550 whole entry, looked up): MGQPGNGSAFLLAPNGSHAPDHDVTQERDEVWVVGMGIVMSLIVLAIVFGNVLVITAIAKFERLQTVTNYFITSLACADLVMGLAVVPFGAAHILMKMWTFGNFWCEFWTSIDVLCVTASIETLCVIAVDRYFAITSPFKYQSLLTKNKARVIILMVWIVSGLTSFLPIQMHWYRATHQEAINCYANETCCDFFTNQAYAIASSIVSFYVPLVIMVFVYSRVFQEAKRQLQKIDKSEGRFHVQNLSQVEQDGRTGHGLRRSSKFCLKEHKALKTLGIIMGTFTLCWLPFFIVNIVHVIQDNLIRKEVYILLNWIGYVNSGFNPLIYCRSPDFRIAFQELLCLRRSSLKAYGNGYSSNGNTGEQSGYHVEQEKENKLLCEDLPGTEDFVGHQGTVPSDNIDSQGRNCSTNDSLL

Molecules are shown by their SMILES. A number with no mark means an inactive call. Records with an inconclusive call do not appear. Activity calls are given as the source filed them. Unless noted, calls come from the whole dose curve.

Chain of Muscarinic acetylcholine receptor M1 (Homo sapiens) (P11229 whole entry, looked up): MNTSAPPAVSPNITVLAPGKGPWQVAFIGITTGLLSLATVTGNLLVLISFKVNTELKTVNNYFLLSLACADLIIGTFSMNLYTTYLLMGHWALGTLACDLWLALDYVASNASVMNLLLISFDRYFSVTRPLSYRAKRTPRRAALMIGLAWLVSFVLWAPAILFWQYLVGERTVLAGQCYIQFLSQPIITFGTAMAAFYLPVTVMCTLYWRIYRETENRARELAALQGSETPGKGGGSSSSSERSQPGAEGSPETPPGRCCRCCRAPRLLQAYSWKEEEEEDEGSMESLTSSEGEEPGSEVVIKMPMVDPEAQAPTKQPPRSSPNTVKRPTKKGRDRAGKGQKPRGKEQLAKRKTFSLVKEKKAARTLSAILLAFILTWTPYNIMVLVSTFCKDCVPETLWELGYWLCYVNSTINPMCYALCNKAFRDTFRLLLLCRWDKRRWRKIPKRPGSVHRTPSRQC
Chain of 5-hydroxytryptamine receptor 2A (Homo sapiens) (P28223 whole entry, looked up): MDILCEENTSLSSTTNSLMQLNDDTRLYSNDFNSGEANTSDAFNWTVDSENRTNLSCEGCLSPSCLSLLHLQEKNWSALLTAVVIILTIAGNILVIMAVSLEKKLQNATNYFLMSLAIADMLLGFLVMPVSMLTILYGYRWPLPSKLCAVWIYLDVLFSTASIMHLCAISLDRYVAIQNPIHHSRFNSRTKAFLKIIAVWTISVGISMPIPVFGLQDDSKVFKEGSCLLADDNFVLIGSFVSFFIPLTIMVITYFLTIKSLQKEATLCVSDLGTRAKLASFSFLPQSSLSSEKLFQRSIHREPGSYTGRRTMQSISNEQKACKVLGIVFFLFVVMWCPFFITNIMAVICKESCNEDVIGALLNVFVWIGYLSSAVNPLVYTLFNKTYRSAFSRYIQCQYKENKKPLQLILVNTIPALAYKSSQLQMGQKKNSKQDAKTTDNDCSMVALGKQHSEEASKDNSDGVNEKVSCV

On to `CCCc1nc(C)c2c(=O)[nH]c(-c3cc(S(=O)(=O)N4CCN(CC)CC4)ccc3OCC)nn12`, for which the Potency entry in test [1], in test [2], in [3], in [4], in test [5] and in test [6] was “inactive” in each case. Besides, the Potency result in test [7], in test [8], in test [9], in test [10], in [11] and in test [12] was “inactive” in each case. For the same molecule, the Potency result in test [13], in [14] and in test [15] was “inactive” in each case.
With `C[C@@H](O)[C@H]1C(=O)N2C(C(=O)O)=C(S[C@@H]3CN[C@H](CNS(N)(=O)=O)C3)[C@H](C)[C@H]12`, the Potency entry in test [1], in [2], in test [3], in test [4], in test [5] and in test [6] was “inactive” throughout. For the same molecule, the Potency result in test [7], in test [8], in test [9], in test [10], in [11] and in test [12] was “inactive” in each case. The Potency entry in test [14] was “inactive”.
Consider `N#CCCOCCOCCC#N`, for which the Potency result in [1], in test [2], in test [3], in test [4], in test [5] and in [6] was “inactive” throughout. Besides, the Potency entry in [7], in [8], in test [9], in [10], in test [12] and in [16] was “inactive” in each case. In addition, the Potency result in test [17], in test [13], in test [18], in [14] and in [15] was “inactive” each time.
Consider `CC(C)(C)C(=O)CCc1ccc(Cl)cc1`, for which the Potency entry in test [1], in [2], in [3], in [4], in [5] and in test [6] was “inactive” in each case. The Potency entry in test [7], in test [8], in [9], in test [10], in [11] and in test [12] was “inactive” each time. The Potency result in test [17], in [13], in test [18], in test [14] and in [15] was “inactive” in each case.
Regarding `OC/C(Br)=C(\Br)CO`, the Potency result in [1], in [2], in test [3], in test [4], in test [5] and in [6] was “inactive” each time. The Potency entry in [7], in test [8], in test [9], in [10], in test [11] and in test [16] was “inactive” each time. Besides, the Potency result in [13], in [14] and in test [15] was “inactive” in each case.
In the case of `NC(=O)n1c(O)c(C(=O)c2cccs2)c2cc(Cl)ccc21`, the Potency result in [1], in [3], in [4], in [5], in test [6] and in test [7] was “inactive” in each case. Further, the Potency entry in [8], in [9], in test [10], in [11], in test [12] and in test [13] was “inactive” each time. Moreover, the Potency result in test [14] and in [15] was “inactive” throughout. The Potency in test [2] was 26.6 µM (active).
With `C/C=C1\C(=O)C[C@H]2[C@@H]3CCC4=CC(=O)CC[C@]4(C)[C@H]3CC[C@]12C`, the Potency result in [1], in test [3], in test [4], in test [5], in test [6] and in [7] was “inactive” each time. Besides, the Potency entry in [8], in test [10], in [11], in test [12], in test [13] and in test [14] was “inactive” each time. Moreover, the Potency result in [15] was “inactive”. For the same molecule, the Potency in test [2] was 2.13 µM (active).
For the molecule `CCC(C)C(C)=O` (configuration not stated), the Potency result in test [1], in test [2], in [3], in test [4], in [5] and in test [6] was “inactive” each time. For the same molecule, the Potency result in test [7], in [8], in test [10], in test [11], in test [12] and in test [16] was “inactive” each time. The Potency entry in [17], in test [13], in [18], in test [14] and in test [15] was “inactive” throughout.
For the molecule `NCCCN1CCOCC1`, the Potency result in [1], in test [2], in test [3], in [4], in test [5] and in [6] was “inactive” in each case. The Potency result in test [7], in test [8], in test [11], in test [12], in [16] and in [17] was “inactive” each time. In addition, the Potency entry in [13] and in [15] was “inactive” each time.
